Each structure is given as a SMILES string. Records with an inconclusive call do not appear. A call without a number means that no potency is given here. Active and inactive are the calls of the source. The call rests on the fitted dose curve; in most records, active means well fitted cell-killing curve with a large enough effect in the repeat runs; inconclusive means weak or mixed curves, or effect the other way; inactive means flat fitted curve, though single readings scatter.
Potency means the concentration at half of the fitted maximal effect.

The nature of this assay: qHTS assay to identify small molecule that activate the aryl hydrocarbon receptor (AhR) signaling pathway - cell viability counter screen (AID 743086). Further: nearly all actives have a fitted effect of over 45% in size. Particulars: HepG2-AhR-luc viability, CellTiter-Fluor, 24 h; series mostly up to 70.3 µM. The text has this: U.S. Tox21 Program National Center for Advancing Translational Sciences [NCATS] NIH Chemical Genomics Center [NCGC] U.S. Environmental Protection Agency [EPA] National Institutes of Environmental Health Sciences [NIEHS] National Toxicology Program [NTP] U.S. Food and Drug Administration [FDA] Tox21 Assay overview: The Aryl hydrocarbon Receptor (AhR), a member of the family of basic helix-loop-helix transcription factors, is crucial to adaptive responses to environmental changes. AhR mediates cellular responses to environmental pollutants such as aromatic hydrocarbons through induction of phase I and II enzymes but also interacts with other nuclear receptor signaling pathways A cell based HepG2-AhR-luc assay (HG2L7.5c1 cell line, developed by Dr. Michael S. Denison, University of California at Davis) was used to assess the activation of AhR. HepG2 (human hepatocellular carcinoma) cells were stably transfected with an Ah receptor-responsive firefly luciferase reporter gene plasmid containing 20 dioxin responsive elements and luciferase reporter gene. Increased luciferase activity can be used to identify the compounds that induce AhR activation. The cytotoxicity of the compounds screened against the HepG2-AhR-luc cell line was tested in parallel by measuring the cell viability using CellTiter-Fluor assay in the same wells.
Tox21 Assay Protocol Summary: 4000 cells in 5 uL/well were dispensed into white wall/solid bottom 1536-well plates using a Multidrop Combi (Thermo Fisher Scientific Inc., Waltham, MA) dispenser. After the assay plates were incubated at 37C for 5 h, 23 nL of compound or DMSO vehicle was transferred to the assay plates by a pintool station (Kalypsys, San Diego, CA). The plates were incubated at 37C for 24 hr. For cell viability measurement, 1 ul/well of CellTiter-Fluor reagent (Promega, Madison, WI) was added into the assay plates using a Flying Reagent Dispenser (FRD) (Aurora Discovery, CA),and then the assay plates were incubated at 37C for 30 min. The fluorescence intensity in the plates was measured using a ViewLux plate reader (PerkinElmer, Shelton, CT), followed by the addition of 4 uL of ONE-Glo Luciferase Assay reagent (Promega) using an FRD (Aurora Discovery). After the assay plates were incubated at room temperature for 30 min, luminescence intensity was measured using a ViewLux plate reader (Perkin Elmer).
Background: qHTS replaces the single test concentration by a dilution series.
Turning to `C=CCOC(=O)c1ccc(C(=O)OCC=C)c(C(=O)OCC=C)c1`, the Potency result is “inactive”.
With `CNCc1ccccc1`, the Potency result was “inactive”.
`CCCOCCOCCOCCO`: the Potency result was “inactive”.
Regarding `C=C(C)C(=O)OC1CC(C)CC(C)(C)C1` (stereo not given), the Potency entry is “inactive”.
In the case of `CC(C)c1ccccc1O` it was “inactive”; in that of `CCCCCCCCCOCC1CO1` (stereo not given), “inactive”.
`CCC1Nc2cc(Cl)c(S(N)(=O)=O)cc2S(=O)(=O)N1` (stereo not given): the Potency entry is “inactive”.
On to `CC(=O)OC(C)c1ccccc1` (stereo not given), for which the Potency entry is “inactive”.
Under `O=P(O)(O)OCC(O)CO` (stereo not given) stands “inactive”; under `Cc1ccc(S(=O)(=O)NC(=O)NC2CCCCCCC2)cc1`, “inactive”; under `SCCSCCS`, “inactive”.
On to `CCC(C)(CCC(C)C)C(=O)[O-].CCC(C)(CCC(C)C)C(=O)[O-].[Zn+2]` (stereo not given), for which the Potency entry was “inactive”.
Consider `NS(=O)(=O)c1cc2c(cc1Cl)NC(CC1CCCC1)NS2(=O)=O` (stereo not given), for which the Potency result is “inactive”.
Regarding `C[N+](C)(C)CC(O)CCl` (stereo not given), the Potency entry is “inactive”.
For `O=c1cc(O)c(Cl)c[nH]1`, the Potency result is “inactive”.
Take `C=CCOc1c(Br)cc(Br)cc1Br`: the Potency entry is “inactive”.
Turning to `CCCCOC(=O)C(C)OC(=O)CCC` (stereo not given), the Potency result is “inactive”.
For the compound `O=C(O)C(=O)Nc1cccc(-c2nn[nH]n2)c1`, the Potency result is “inactive”.
In the case of `N#CCCOCCOCCC#N` it was “inactive”; in that of `Cc1cccc(Nc2ccncc2S(=O)(=O)NC(=O)NC(C)C)c1`, “inactive”; in that of `CCCCOC(=O)C(=O)OCCCC`, “inactive”.
For `CC(Cl)COP(=O)(OCC(C)Cl)OCC(C)Cl` (stereo not given), the Potency result is “inactive”.
As for `COc1ccc(N=Nc2cc(C)c(N=Nc3ccc(S(=O)(=O)O)cc3)cc2OC)cc1`, the Potency is 48.6 µM (active).
Consider `CCCCCCCCCCCCCC(=O)OC`, for which the Potency entry is “inactive”.
Take `CC(=O)OCCCc1ccccc1`: the Potency result is “inactive”.
Take `O=[Si]=O`: the Potency entry is “inactive”.
In the case of `CCNC(=O)NCCCOc1cccc(CN2CCCCC2)c1` it was “inactive”.
Turning to `CC(=O)N(CC(O)CO)c1c(I)c(C(=O)NCC(O)CO)c(I)c(C(=O)NCC(O)CO)c1I` (stereo not given), the Potency result is “inactive”.
Regarding `CC(C)CCC(=O)CCC(C)C`, the Potency entry was “inactive”.
`Oc1ccccc1Cc1ccccc1O`: the Potency result is “inactive”.
For `NS(=O)(=O)c1cc2c(cc1Cl)NC(C(Cl)Cl)NS2(=O)=O` (stereo not given), the Potency entry is “inactive”.
Take `c1ccc(CNc2ncnc3nc[nH]c23)cc1`: the Potency result is “inactive”.
In the case of `Cc1nc2ccccc2c(=O)o1`, the Potency entry was “inactive”.
For `O=C(Nc1cccc(C2=NCCN2)c1)Nc1cccc(C2=NCCN2)c1`, the Potency entry was “inactive”.
Consider `CCC(=O)OCCC(C)CCC=C(C)C` (stereo not given), for which the Potency result was “inactive”.
Take `C=C(C)C(=O)OCCCCCCOC(=O)C(=C)C`: the Potency result was “inactive”.
As to `CN(C)CCOCCN(C)CCO`, the Potency result was “inactive”.
Under `CC(=O)Nc1ncc([N+](=O)[O-])s1` stands “inactive”; under `CCS(=O)(=O)CCn1c([N+](=O)[O-])cnc1C`, “inactive”; under `Cc1cc(C)cc([N+](=O)[O-])c1`, “inactive”.

Values taken from PubChem BioAssay (Tox21).
